Common to all, as to test: DAPPL (digital affinity profiling via proximity ligation, sequencing); 10 mM Tris-HCl pH 7.5, 50 mM NaCl, 1 mM DTT, 4% glycerol, room temperature, 30 min; GST-TFs on glutathione beads, 16-mer random dsDNA library, 0.1% formaldehyde crosslink after washing; high values mean tight binding
Conditions in all cases: protein: recombinant; tags: N-terminal GST; dsDNA, one strand shown

One experiment concerns the target T1, GABPA (Homo sapiens, UniProt Q06546 1-454).
T1 sequence: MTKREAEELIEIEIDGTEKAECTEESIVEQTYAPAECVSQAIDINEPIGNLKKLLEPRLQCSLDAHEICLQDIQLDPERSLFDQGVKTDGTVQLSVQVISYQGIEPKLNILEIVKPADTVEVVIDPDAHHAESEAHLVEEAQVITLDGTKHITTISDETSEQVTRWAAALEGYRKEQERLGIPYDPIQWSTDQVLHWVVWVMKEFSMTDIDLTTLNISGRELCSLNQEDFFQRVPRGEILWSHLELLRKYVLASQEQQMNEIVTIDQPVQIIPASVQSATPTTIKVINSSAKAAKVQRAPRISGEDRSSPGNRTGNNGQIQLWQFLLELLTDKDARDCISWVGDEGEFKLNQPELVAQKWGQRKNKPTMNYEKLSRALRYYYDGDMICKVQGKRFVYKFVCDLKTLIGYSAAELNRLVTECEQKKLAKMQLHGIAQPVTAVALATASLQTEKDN
Put shortly: (§1)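 Binding signal is each hexamer's read frequency for a factor divided by its frequency in the tag-only sample. The factors were GST-fused human transcription factors from yeast, captured on glutathione beads, DNA-barcoded and pooled with that sample. Pools were incubated with 200 nmole of a random double-stranded 16-mer DNA library in Tris/NaCl/DTT/glycerol buffer at room temperature for 30 min, then washed, crosslinked with 0.1% formaldehyde, proximity-ligated with BsaI/T4 ligase (1 h, 37 °C), PCR-amplified and sequenced on an Illumina NextSeq500.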

A further experiment has as its target T2, EHF (Homo sapiens, UniProt Q9NZC4 1-300).
T2 sequence: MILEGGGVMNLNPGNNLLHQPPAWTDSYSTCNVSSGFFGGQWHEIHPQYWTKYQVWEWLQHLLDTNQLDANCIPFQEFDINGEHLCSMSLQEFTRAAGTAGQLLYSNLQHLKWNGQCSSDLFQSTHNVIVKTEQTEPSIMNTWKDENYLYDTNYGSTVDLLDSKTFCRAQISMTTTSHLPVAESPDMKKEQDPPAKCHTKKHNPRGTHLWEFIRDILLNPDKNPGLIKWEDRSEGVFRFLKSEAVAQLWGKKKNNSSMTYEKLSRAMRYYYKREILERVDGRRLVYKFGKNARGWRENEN
Put shortly: as §1

For the next experiment, the target named is ETV5 (Homo sapiens, UniProt P41161 1-510). Put shortly:
as §1

The next experiment has as its target T3, ELK4 (Homo sapiens, UniProt P28324-2 1-405).
T3 sequence: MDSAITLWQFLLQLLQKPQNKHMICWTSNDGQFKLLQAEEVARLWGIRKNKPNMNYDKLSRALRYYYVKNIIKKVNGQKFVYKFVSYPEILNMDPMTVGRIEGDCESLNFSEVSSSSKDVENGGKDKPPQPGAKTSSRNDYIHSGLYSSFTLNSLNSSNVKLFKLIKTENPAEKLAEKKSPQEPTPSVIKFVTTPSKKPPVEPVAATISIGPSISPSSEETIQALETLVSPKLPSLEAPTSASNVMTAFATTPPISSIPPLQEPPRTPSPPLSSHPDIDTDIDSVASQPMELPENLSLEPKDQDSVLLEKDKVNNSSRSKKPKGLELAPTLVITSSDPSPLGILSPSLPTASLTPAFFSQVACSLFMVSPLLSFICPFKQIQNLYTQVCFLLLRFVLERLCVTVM
Put shortly:
as §1

A further experiment deals with T4, ELK1 (Homo sapiens, UniProt P19419 1-428).
T4 sequence: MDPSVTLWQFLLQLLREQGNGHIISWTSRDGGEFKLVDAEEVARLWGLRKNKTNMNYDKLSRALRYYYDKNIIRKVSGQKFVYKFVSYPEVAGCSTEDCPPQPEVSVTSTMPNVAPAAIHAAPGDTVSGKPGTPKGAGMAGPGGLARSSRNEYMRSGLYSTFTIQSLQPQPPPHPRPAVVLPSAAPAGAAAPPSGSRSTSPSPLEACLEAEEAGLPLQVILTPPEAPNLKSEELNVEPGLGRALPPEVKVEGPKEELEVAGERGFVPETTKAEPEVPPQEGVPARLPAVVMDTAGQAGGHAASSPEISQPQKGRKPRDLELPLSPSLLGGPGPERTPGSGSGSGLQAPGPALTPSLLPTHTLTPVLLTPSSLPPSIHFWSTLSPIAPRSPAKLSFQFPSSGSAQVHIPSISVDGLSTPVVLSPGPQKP
Put shortly:
as §1

Another experiment deals with T5, ERG (Homo sapiens, UniProt P11308 1-479).
T5 sequence: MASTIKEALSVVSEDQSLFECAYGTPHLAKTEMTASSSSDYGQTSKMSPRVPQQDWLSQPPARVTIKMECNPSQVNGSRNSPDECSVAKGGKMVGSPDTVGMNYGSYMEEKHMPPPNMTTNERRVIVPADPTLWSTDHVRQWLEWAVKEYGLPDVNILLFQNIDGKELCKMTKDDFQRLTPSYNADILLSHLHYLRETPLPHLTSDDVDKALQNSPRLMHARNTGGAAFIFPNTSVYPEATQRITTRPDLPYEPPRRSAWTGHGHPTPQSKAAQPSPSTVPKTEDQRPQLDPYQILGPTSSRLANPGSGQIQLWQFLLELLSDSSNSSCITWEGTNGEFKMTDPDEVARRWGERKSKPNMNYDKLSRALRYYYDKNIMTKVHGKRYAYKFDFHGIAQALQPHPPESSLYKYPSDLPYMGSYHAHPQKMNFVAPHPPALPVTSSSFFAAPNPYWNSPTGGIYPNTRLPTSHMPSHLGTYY
Put shortly:
as §1

The target of another experiment is SPI1 (Homo sapiens, UniProt P17947 1-270). Put shortly:
as §1

Another experiment deals with T6, FEV (Homo sapiens, UniProt Q99581 1-238).
T6 sequence: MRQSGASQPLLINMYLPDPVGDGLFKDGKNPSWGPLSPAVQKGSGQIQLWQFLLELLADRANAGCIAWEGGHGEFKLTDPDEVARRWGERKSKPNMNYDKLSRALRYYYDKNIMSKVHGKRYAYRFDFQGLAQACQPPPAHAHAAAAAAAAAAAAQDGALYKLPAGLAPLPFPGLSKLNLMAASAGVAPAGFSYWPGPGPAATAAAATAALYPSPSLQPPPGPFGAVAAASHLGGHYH
Put shortly:
as §1

For a further experiment, the target named is T7, ETS2 (Homo sapiens, UniProt P15036 1-469).
T7 sequence: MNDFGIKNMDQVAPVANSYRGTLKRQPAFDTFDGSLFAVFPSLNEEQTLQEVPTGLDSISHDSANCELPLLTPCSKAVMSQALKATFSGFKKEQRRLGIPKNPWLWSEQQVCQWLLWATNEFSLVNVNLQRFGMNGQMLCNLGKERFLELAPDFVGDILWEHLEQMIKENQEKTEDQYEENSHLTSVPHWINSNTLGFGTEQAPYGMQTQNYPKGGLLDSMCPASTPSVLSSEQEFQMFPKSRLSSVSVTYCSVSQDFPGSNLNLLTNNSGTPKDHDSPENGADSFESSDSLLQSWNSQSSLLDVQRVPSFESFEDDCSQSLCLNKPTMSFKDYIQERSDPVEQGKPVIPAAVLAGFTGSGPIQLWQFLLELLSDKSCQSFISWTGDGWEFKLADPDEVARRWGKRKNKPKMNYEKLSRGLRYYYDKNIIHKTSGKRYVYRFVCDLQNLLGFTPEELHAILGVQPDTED
Put shortly:
as §1

The target of a further experiment is T8, ETV7 (Homo sapiens, UniProt Q9Y603 1-341).
T8 sequence: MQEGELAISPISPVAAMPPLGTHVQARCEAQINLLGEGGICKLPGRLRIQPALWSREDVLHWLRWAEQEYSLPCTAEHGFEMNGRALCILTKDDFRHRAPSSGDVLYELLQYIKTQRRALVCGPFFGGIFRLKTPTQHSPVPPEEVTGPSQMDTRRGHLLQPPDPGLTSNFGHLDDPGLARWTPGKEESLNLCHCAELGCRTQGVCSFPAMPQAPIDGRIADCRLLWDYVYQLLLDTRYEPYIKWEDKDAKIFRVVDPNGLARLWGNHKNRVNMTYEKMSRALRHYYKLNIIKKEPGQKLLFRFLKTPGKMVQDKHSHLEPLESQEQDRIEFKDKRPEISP
Put shortly:
as §1

A further experiment deals with ETV6 (Homo sapiens, UniProt P41212 1-452). Put shortly:
as §1

This passage reports binding signal results from paper PMC7862700, “An all-to-all approach to the identification of sequence-specific readers for epigenetic DNA modifications on cytosine”.

ETV5, sequence (P41161 whole entry): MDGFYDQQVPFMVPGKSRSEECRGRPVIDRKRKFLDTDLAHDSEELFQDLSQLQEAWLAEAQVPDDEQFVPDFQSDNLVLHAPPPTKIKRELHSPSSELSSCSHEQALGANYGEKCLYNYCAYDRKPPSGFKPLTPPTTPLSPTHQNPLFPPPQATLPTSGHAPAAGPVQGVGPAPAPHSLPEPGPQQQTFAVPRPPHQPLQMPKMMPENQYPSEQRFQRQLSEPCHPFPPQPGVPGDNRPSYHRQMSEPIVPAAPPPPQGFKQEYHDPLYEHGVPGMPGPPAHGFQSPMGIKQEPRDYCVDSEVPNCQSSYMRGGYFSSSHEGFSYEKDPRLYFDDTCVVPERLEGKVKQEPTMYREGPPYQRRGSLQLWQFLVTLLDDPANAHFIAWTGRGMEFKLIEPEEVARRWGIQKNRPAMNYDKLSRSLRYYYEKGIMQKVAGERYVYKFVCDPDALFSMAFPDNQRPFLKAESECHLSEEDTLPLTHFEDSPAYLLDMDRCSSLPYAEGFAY
ETV6, sequence (P41212 whole entry): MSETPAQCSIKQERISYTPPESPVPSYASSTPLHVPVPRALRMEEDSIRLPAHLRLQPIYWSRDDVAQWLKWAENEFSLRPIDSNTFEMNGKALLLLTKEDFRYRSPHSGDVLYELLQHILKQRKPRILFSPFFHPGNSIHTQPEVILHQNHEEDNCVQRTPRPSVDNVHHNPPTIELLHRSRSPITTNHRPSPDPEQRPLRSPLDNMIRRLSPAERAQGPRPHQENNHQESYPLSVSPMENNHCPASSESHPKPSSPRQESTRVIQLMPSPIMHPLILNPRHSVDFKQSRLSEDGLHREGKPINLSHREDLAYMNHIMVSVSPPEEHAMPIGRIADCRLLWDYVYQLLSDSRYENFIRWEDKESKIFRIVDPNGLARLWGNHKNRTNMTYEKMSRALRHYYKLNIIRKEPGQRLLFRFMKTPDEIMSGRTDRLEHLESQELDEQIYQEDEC

For CGAAGG, the binding signal with GABPA was 1 fold enrichment (6-mer frequency, TF over GST control); in the experiment with EHF, 1.03 fold enrichment (6-mer frequency, TF over GST control); in the experiment with ETV5, 1.05 fold enrichment (6-mer frequency, TF over GST control); with ELK4, 1.06 fold enrichment (6-mer frequency, TF over GST control).
TGGCGA: the binding signal was 1.02 fold enrichment (6-mer frequency, TF over GST control) with ELK1; 1.01 fold enrichment (6-mer frequency, TF over GST control) in the experiment with GABPA; 1.02 fold enrichment (6-mer frequency, TF over GST control) with ERG; 1.01 fold enrichment (6-mer frequency, TF over GST control) in the experiment with EHF; 1.03 fold enrichment (6-mer frequency, TF over GST control) in the experiment with SPI1; 1.02 fold enrichment (6-mer frequency, TF over GST control) in the experiment with FEV. In addition, the binding signal was 1.01 fold enrichment (6-mer frequency, TF over GST control) with ETV5; 1.06 fold enrichment (6-mer frequency, TF over GST control) with ETS2; 1.07 fold enrichment (6-mer frequency, TF over GST control) in the experiment with ETV7; 1.03 fold enrichment (6-mer frequency, TF over GST control) with ETV6.
